Where “and” joins values, the source holds several entries; their conditions need not be identical. Identical values can stand only once. This is part of a sample that, as a whole, favours compounds with a hit. Of some 83,000 tested, about 20% had one in any assay.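 Each cell line was grown in a 96-well plate and treated with one concentration of compound for 48 hours. Values below 10 were considered active.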 A number with no mark means an inactive call. Calls of active or inactive are those of the source.

The experiment deals with HL-60(TB) leukemia. Put plainly: NCI-60 one-dose screen, 48 h (100 = growth as untreated, 0 = no growth, -100 = all killed). The settings on record: 10 µM unless noted.
Consider `O=C(CCN1CCCC1)Nc1ccc2c(Nc3ccccc3)c3ccccc3nc2c1`, for which the growth was -46% (active).
For `CCOc1ccc(/C=N/N=C(N)N)cc1OCC`, the growth was 64.5%.
Consider `Cc1nc2sc(C(=O)Nc3cccc(Cl)c3C)c(N)c2cc1C(=O)c1ccccc1`, for which the growth is 5.28% (active).
The same measure for `CC(C)NCC(O)c1ccc(O)c(O)c1` (stereo not given): 85.3% and 82.1% and 95.3%; for `COc1ccc(CC(=O)Nc2nn3c(-c4cc(C(F)(F)F)cc(C(F)(F)F)c4)nnc3s2)cc1`: 52%; for `CN(C)CCCn1c2c(c3ncccc3c1=O)C(=O)c1ccccc1-2`: 45.6%.
The same measure for `Fc1cc2c(cc1Cl)N(c1ncnc3ccc(-c4ccc5n[nH]nc5c4)cc13)CC2`: 69.3%; for `COc1cc2c3c(n([C@@H]4CCOC4)c(=O)c2cc1OC)-c1cc2c(cc1C3=O)OCO2`: 26.3%.
The same measure for `N#Cc1c(-c2ccc(Cl)cc2)nc(SCC(=O)NC2=NN=C(c3ccccc3)CS2)[nH]c1=O`: 4.11% (active); for `Cc1cc(Nc2ncnc3ccc(NC4=NC(C)(C)CO4)cc23)ccc1Oc1ccn2ncnc2c1`: 5.69% (active); for `O=Nc1ccc(Nc2ccccc2)cc1`: -1.72% (active).
Take `Cc1ccc(N2C(=O)c3cccc4c(N)c(S(=O)(=O)O)cc(c34)C2=O)cc1`: the growth was 88.8%.
The same measure for `C=CCSc1nc2ccccc2cc1/C=N/O`: 92.1%.
Next, `CC(=O)O[C@@H]1CCN2C(=O)N(C)c3ccccc3[C@@H]2C1`: 101%; `COCC(N)=O`: 90%.
In the case of `O=C1c2ccccc2C(c2ccccc2)C1c1ccccc1` (stereo not given), the growth is 76.4%.
On to `COc1ccc2c(c1)/C(=C1/S/C(=N/c3nnc(C)s3)NC1=O)C(=O)N2Cc1ccc(Br)cc1`, for which the growth is 32.5%.
Next, `CCOc1cc(CNc2ccc(N3CCOCC3)c(C(=O)O)c2)ccc1OC`: 106%; `O=C1OC(C(O)C(O)CO)C(O)=C1O` (stereo not given): 114% and 104%; `CCc1ccc(-c2ccc(NC3CCCCCC3)nn2)cc1S(N)(=O)=O`: 121%.
Next, `CCN(CC)C(=O)/C=C(/C)c1ccccc1`: 101%; `CN(C)Cc1ccc(NC(=O)c2cncc(C#Cc3cnc(N)c4ncccc34)c2)cc1F`: 83.7%; `CC[C@H](C)C(=O)O[C@H]1CCC=C2C=C[C@H](C)C(CCC3C[C@@H](O)CC(=O)O3)[C@H]21` (stereo not given in full): 97.8%.
Next, `Clc1ccc2c(NCCCNCc3ccc4c(c3)OCO4)ccnc2c1`: 76.3%.
`O=C(O)Cc1ccccn1`: the growth is 106%.
On to `O=C(Nc1ccc(C(=O)O)c(O)c1)c1ccccc1`, for which the growth was 99% and 105%.
In the case of `CN(C)c1ccc(-c2cc(-c3cccc(NS(C)(=O)=O)c3)nc(N)c2C#N)cc1`, the growth is 2.91% (active).
Turning to `CC(=O)Nc1cccc2c1CCCC2`, the growth was 89.5% and 105%.
On to `C=CCn1cc(-c2nc3ccccc3s2)c2cc(-c3ccc4c5c(cccc35)C(=O)N(N)C4=O)ccc21`, for which the growth is 103%.
The same measure for `C=C1C(=O)O[C@H]2[C@H]1CC/C(COC(=O)CCC(=O)NCCOCCOCC(=O)Nc1ccc(OC)c(C(N)=O)c1O)=C\CC[C@@]1(C)O[C@@H]21`: 65.3%; for `O=C(O)c1ccc(S(=O)(=O)O)cc1`: 115%.
The same measure for `CCNc1nnnn1CC`: 111%; for `Cc1ccc(NC(=O)COC(=O)c2ccc(S(=O)(=O)N3CCCCCC3)cc2)cc1`: 85.9%; for `CC1CCC(C(=O)O)N1` (stereo not given): 79.7%.
Consider `COc1cc(/C=C/c2cc(/C=C/c3ccc(O)c(OC)c3)n(-c3c(Cl)cccc3Cl)c(=O)n2)ccc1O`, for which the growth is 13.5%.
Next, `O=C1NC(=C(Cl)Cl)/C(=N/S(=O)(=O)N2CCC(C3(C(F)(F)F)N=N3)CC2)N1`: 77%; `CCCNc1ccc(C2=NCCCN2)cc1`: 95.5%; `COc1ccc(C2=CC(c3ccc(Oc4ccnc5cc(Cl)ccc45)c(OC)c3)c3c(nc(OC)[nH]c3=O)N2)cc1` (stereo not given): 85.7%.
For the compound `CCCC(=O)Oc1ccc(/C(=C(\C)c2ccccc2)c2ccc(OCCN(CC)CC)cc2)cc1`, the growth was 39.2%.
For `O=C(Nc1cccc(-n2cc(-c3ccncc3)c(-c3ccc(O)c(Cl)c3)n2)c1)Nc1ccc(Cl)c(Cl)c1`, the growth was -13.2% (active).
